# Screening data from PubChem.
# In the library only some 3.2% were active in any assay of this set; here they are far more common.
# PriA SSB inh: inhibitors of Klebsiella pneumoniae PriA binding to SSB C-terminal tail, primary screen, biochemical, AlphaScreen; actives 0.6% (n = 430,000); inhibition, % at 33 µM; AID 1272365, 2023; AlphaScreen SSBct-PriA binding, biotinylated peptide; PriA–SSB C-terminal tail interaction (Klebsiella pneumoniae); in the data active = inhibition mostly above about 37%, no sharp cut-off; inactive = mostly below about 20%;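 also: plate controls were negative control peptide for no effect and reference peptide for full effect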
# UGM FP inh: M. tuberculosis UGM enzyme inhibitors, primary screen, biochemical, fluorescence polarization, single point. purified UGM, fluorescence polarization probe displacement. inhibition, % at 10 µM. actives 0.06% (n = 320,000); in the data active = inhibition above about 10%, passing the limit was not always enough; inconclusive = no clear call, values can overlap the other calls
# Target sequence (P9WIQ1 whole entry, looked up): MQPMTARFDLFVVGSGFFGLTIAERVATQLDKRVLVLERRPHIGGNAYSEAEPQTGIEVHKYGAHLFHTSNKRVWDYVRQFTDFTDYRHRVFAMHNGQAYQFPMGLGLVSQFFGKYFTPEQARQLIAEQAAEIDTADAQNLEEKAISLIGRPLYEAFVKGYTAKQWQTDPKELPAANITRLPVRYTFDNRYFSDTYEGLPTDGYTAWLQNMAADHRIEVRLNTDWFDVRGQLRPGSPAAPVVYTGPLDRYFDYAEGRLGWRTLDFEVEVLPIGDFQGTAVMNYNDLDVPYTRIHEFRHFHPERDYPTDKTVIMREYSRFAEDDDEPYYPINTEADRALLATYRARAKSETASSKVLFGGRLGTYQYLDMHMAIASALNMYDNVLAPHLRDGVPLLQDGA
# Rv3671c protease: Rv3671c serine protease inhibitors, primary screen, biochemical, fluorescence polarization, M. tuberculosis H37Rv. P9WHR9. inhibition, % at 5.96 µM. actives 0.048% (n = 320,000). AID 2606, 2010; in the data active = inhibition above about 38%;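 also: extracellular domain of Rv3671c used as enzyme; 0% = enzyme with DMSO and 100% = no enzyme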
# Mtb bLac sens: beta-lactam sensitization of Mtb H37Rv, H37Rv; M. tuberculosis H37Rv growth with meropenem, percent inhibition; inhibition, % at 25 µM; actives 0.27% (n = 330,000); AID 434955, 2010; call rule not given here;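 also: growth measured after seven days incubation then overnight dye step; 0% = bacteria only wells and 100% = bacteria with antibiotic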
# GDH-TPI inh: GDH-TPI coupling enzyme inhibitors, primary screen, artefact control for M. tuberculosis FBA inhibitor project, biochemical, absorbance, full deck; GDH-TPI coupled enzyme counterscreen, NADH absorbance; AID 588335, 2011; inhibition, % at 4.8 µM; actives 1.2% (n = 360,000); in the data active = inhibition above about 30%;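 also: 0% = DMSO wells and 100% = wells lacking the enzyme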
# Mtb FBA inh: Mtb FBA enzyme inhibitors, primary screen, biochemical, fluorescence, strain H37Rv | Fructose-bisphosphate aldolase (Mycobacterium tuberculosis (strain ATCC 25618 / H37Rv)), … | purified M. tuberculosis FBA, fluorescence read-out | inhibition, % at 1 µM | actives 2.3% (n = 360,000); in the data active = inhibition above about 27%;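 also: 0% = vehicle and 100% = reference inhibitor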
# * hit, by the source's call; ? = inconclusive; nt = no result given; + = active, no number.
SMILES,PriA SSB inh,UGM FP inh,Rv3671c protease,Mtb bLac sens,GDH-TPI inh,Mtb FBA inh
CNc1oc(/C=C/c2ccccc2)nc1C#N,4.6,2.9,-4.2,1.9,38.1*,+
Cc1cccc(C(=O)NNC2=CC(=O)CC(C)(C)C2)c1O,7.0,1.0,3.4,1.5,37.4*,4.8
CSc1ccc(C(=O)c2[nH]c(=O)[nH]c2C)cc1,2.4,-1.7,-3.7,2.6,32.4*,-4.6
Cc1cccc(-n2ncc3c(=O)n(Cc4c(F)cccc4Cl)cnc32)c1C,-9.0,nt,nt,nt,nt,nt
COc1ccc(CCn2c(=N)c(C(=O)NCC3CCCO3)cc3c(=O)n4cccc(C)c4nc32)cc1 (stereo not given),-11.7,-0.4,-0.7,1.7,13.0,13.9
COc1cc(/C=C2\NC(=S)NC2=O)ccc1OCc1cccc(C(=O)O)c1,-0.4,3.0,-5.5,-2.1,32.2*,2.3
COc1ccc(-c2cnc(C(=O)NCc3cccs3)o2)cc1,13.0,nt,nt,nt,nt,nt
Cc1nc2ccccn2c1C(=O)N1CCC(S(=O)(=O)c2ccc(F)cc2)CC1,-7.0,nt,nt,nt,nt,nt
CCN(CC)CCCNc1ccc(-c2nnc(-c3ccc(OCC(C)C)cc3)o2)cn1,-3.7,-1.9,1.3,-0.3,24.1,+
COc1ccc(NN=C(C(N)=O)C2=NC(C)(C)Cc3ccccc32)cc1,77.8*,nt,nt,nt,nt,nt
CCOc1ccccc1N1CCN(Cc2cn[nH]c2-c2ccc(F)cc2)CC1,10.7,1.4,-3.4,-6.2,1.6,31.1*
COc1cc(NC(=O)CN2C(=O)NC(c3ccccc3)(c3ccccc3)C2=O)cc(OC)c1,44.5*,3.1,-29.9,-0.7,-10.7,-1.6
CCc1cc2c(=O)c(-c3nc4ccccc4n3C)c(C)oc2c(CN2CCN(C)CC2)c1O,nt,-0.1,4.2,-1.7,nt,nt
CCOC(=O)c1ccc(Oc2c(C)oc3c4c(ccc3c2=O)OCN(C2CCS(=O)(=O)C2)C4)cc1 (stereo not given),38.0*,nt,nt,nt,nt,nt
Cc1ccc(S(=O)(=O)Nc2ccccc2C(=O)Nc2nc(-c3ccc(F)cc3)cs2)cc1,-8.4,nt,-58.9,-6.9,11.6,35.4*
Cc1ccc(-c2ccc(N3CCN(S(=O)(=O)/C=C\c4ccccc4)CC3)nn2)c(C)c1,-2.0,nt,nt,nt,nt,nt
COc1cc2c(cc1OC)-c1cc(OCc3cccnc3)nc(=O)n1CC2,6.1,nt,nt,nt,40.5*,+
CCNC(=S)N(CCCN(CC)CC)Cc1cc2cc3c(cc2[nH]c1=O)OCO3,1.5,0.3,-3.4,-7.5,21.5,24.3
COc1ccc(C(=O)NCCNc2nc3c(C)cccc3cc2C#N)cc1,-9.6,-0.4,-10.0,-6.6,3.5,20.2
Cc1ccc2nc(-c3cccc(N)c3)[nH]c2c1,6.4,-0.4,-3.7,-0.2,8.4,137.0*
Cc1ccc(NC(=O)CSc2nccn(-c3cccc4ccccc34)c2=O)cc1,26.0,nt,nt,nt,nt,nt
CC(=O)/C(=C(/O)c1ccccc1)c1nc2ccccc2[nH]1,0.6,-4.4,3.9,0.7,8.5,0.6
Cc1ccc(C(=O)Nc2nn[nH]n2)cc1S(=O)(=O)N1CCCCC1,-3.0,nt,nt,nt,nt,nt
CCOC(=O)c1cc2c(=O)n3cccc(C)c3nc2n(CCOC)c1=NC(C)=O,0.4,-2.4,13.5,-3.5,1.5,+
Cc1nc2ccc(S(=O)(=O)NCCn3nc(-c4cccnc4)ccc3=O)cc2s1,-12.0,nt,nt,nt,nt,nt
SMILES,PriA SSB inh,UGM FP inh,Rv3671c protease,Mtb bLac sens,GDH-TPI inh,Mtb FBA inh
CCCc1ccc(C2C3=C(CC(C)(C)CC3=O)NC3=C2C(=O)c2ccccc23)cc1 (stereo not given),47.1*,1.4,3.6,99.5,4.1,-2.8
COC(=O)c1ccc(NC(=O)CCc2csc(NC(=O)c3ccc(Cl)cc3)n2)cc1,-10.0,nt,nt,nt,nt,nt
O=c1[nH]c(NCCCO)nc2c1C1(CCCC1)Cc1ccccc1-2,-10.0,5.5,-12.0,2.6,3.7,183.8*
CCOC(=O)c1cnc2ccc(C(=O)OC)cc2c1NCCCN1CCOCC1,0.1,0.8,nt,4.5,53.1*,19.1
O=C(NCCNC(=O)c1ccco1)c1ccc(NC(=O)C2CC2)cc1,-9.0,nt,nt,nt,nt,nt
NCc1nc(-c2ncccn2)no1,-17.0,nt,nt,nt,nt,nt
COCC(=O)N1CCCc2ccc(NC(=O)Nc3cc(Cl)ccc3OC)cc21,-21.0,nt,nt,nt,nt,nt
Cc1cc(C(=O)NCCn2ncc3c(N4CCCCCC4)ncnc32)no1,8.0,nt,nt,nt,nt,nt
Fc1cccc(/C=N/Nc2ncnc3nc[nH]c23)c1,nt,0.6,1.4,5.5,42.2*,-0.3
N#Cc1ccccc1NC(=O)Nc1c2ccccc2nc(=O)n1Cc1ccco1,7.0,nt,nt,nt,nt,nt
O=C(O)CCNc1cc(N2CCN(C(=O)c3ccco3)CC2)c2noc3c2c1C(=O)c1ccccc1-3,54.3*,2.4,-28.2,15.5,-0.8,-4.9
COc1ccc(Nc2nc(-c3ccccc3)[n+](-c3ccc(C)cc3)s2)cc1,-9.0,nt,nt,nt,nt,nt
CCCc1cc(-n2ccnc2)n2nc3nc(C)cc(C)c3c2n1,-9.0,nt,nt,nt,nt,nt
CC(=O)N(C(C)=O)c1c(C#N)c(C)n(-c2ccccc2)c1C(=O)c1ccccc1,85.1*,0.0,5.2,23.4,3.0,-1.9
N#CCCn1cc(C(=O)O)c(-c2cccs2)n1,0.2,-1.9,1.4,1.9,1.9,0.2
Cn1ccnc1SCC(=O)Nc1ccc(Oc2ccccc2)cc1,39.9*,0.7,3.1,-4.6,10.3,0.0
CCOc1cccc2sc(Nc3nc4ccc(NC(C)=O)cc4s3)nc12,-13.0,-0.1,1.4,-1.3,39.1*,119.1*
COc1ccc(OC)c2c1sc(=NC(=O)c1ccc(S(=O)(=O)N(C)C)cc1)n2C,0.0,nt,nt,nt,nt,nt
COc1cccc(/C=C2\Sc3ccc(C(=O)NCc4cccnc4)cc3N(C)C2=O)c1,-4.2,4.4,-18.4,99.0,0.0,2.6
COc1ccccc1/C=C\C=N\NC(=O)CCn1nnc2ccccc21,nt,-0.9,-3.3,3.6,38.1*,4.2
O=C(O)c1cc(-c2cccs2)nc2ccc(F)cc12,-11.1,1.7,7.3,-6.0,11.8,+
Cc1ccc(-n2cc(C(=O)N3CCN(c4ccccc4)CC3)nn2)cc1,0.0,nt,nt,nt,nt,nt
CC(CC(=O)Nc1ccc2c(c1)c(=O)n(C)n2Cc1ccc(F)cc1)C(F)(F)F (stereo not given),nt,nt,nt,nt,-3.6,148.1*
Clc1ccc2nc(CN3CCCc4ccccc43)cn2c1,42.6*,1.3,8.7,0.2,15.1,-0.6
N#Cc1nc(COc2ccc(-c3ccccc3)cc2)oc1NCCCN1CCOCC1,23.1,-0.5,1.2,99.7,-10.6,-3.5
O=C(Cn1ncc2c1-c1ccccc1OC2)Nc1ccc(Cl)cn1,-3.6,-1.3,-9.5,4.2,1.3,4.3
CC1=CN2C(=NC(=O)CC2(C)C(=O)N(CC(=O)NC2CCCC2)Cc2ccccc2)C=C1 (stereo not given),-5.8,-2.3,-3.2,-5.4,-2.3,124.0*
